A selection: hits, their analogues and other compounds. The true share with any hit is near 7.3%.
NPC1 promoter act – qHTS Assay for NPC1 Promoter Activators | Huh7 NPC1 promoter luciferase reporter, 24 h | Potency, µM (titrated, usually from 9.22 µM), for the others: at the top dose activation, most hits filed as activators | 2.4% of 320,000 active; also: % of control where 0% means no effect; nearly all actives have a fitted effect of over 60% in size
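NPC1 promoter–luciferase Huh7 cells; 24 h compound; luminescence.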
ELG1 genotoxic – qHTS screen for small molecules that induce genotoxicity in human embryonic kidney (HEK293T) cells expressing luciferase-tagged ELG1; HEK293T ELG1-luciferase reporter, luminescence, 16 h; 1.3% of 330,000 active; Potency, µM (doses to about 46 µM), for the others: at the top dose activity change, positive = activation, hits mostly activators; also: % of control where 0% means no effect; nearly all actives have a fitted effect of over 60% in size
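16 hr compound incubation (37 °C, 5% CO2) of HEK293T cells carrying luciferase-tagged ELG1; luciferase then measured by ONE-Glo luminescence after 30 min at RT.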
Luc counter – Counterscreen for Luciferase (Kinase-Glo TM) Inhibition. Kinase-Glo luciferase, ATP luminescence, 8 min. Potency, µM (doses to about 38.3 µM), for inactives: top-dose activity change, negative = inhibition, most hits filed as inhibitors. 0.28% of 200,000 active; also: % is scaled to controls: 0 for no effect and ±100 for the full control effect; nearly all actives have a fitted effect of over 60% in size
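Recombinant Kinase-Glo luciferase, 10 uM ATP (linear range), luciferin; imidazole pH 7.2 / KCl / MgCl2 / Tween / BSA buffer; 8 min RT; luminescence.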
Rab9 promoter act – qHTS Assay for Rab9 Promoter Activators; Huh7 Rab9 promoter-luciferase reporter, luminescence, 24 h; Potency, µM (titrated, usually from 9.22 µM), without a hit: at the top dose activation, negative = inhibition, usual class: activators; 2.8% of 320,000 active; AID 485297, 2010; also: % of control where 0% means no effect; nearly all actives have a fitted effect of over 60% in size
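Huh7 cells stably carrying a Rab9 promoter-luciferase reporter, 1500 cells per well in OP-MEM I with 10% FBS, treated with compound 24 hours at 37C. Luciferase activity read by luminescence after 10 minutes with Amplite reagent.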
SMN2 splice up – qHTS Assay for Enhancers of SMN2 Splice Variant Expression. HEK293 SMN2-luciferase splicing reporter, luminescence, 30-36 h. Potency, µM (series often up to 46.1 µM), without a hit: top-dose activity change, positive = activation, actives largely listed as activators. 2.8% of 210,000 active. AID 1458, 2008; also: % of control where 0% means no effect; nearly all actives have a fitted effect of over 55% in size
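HEK293 cells carry an SMN2 […]–luciferase reporter in which exon 7 inclusion puts luciferase in frame. Cells were plated 10-12 h before compound addition, then incubated 30-36 h at 37C. ONE-Glo luminescence was read; sodium butyrate at 4.5 mM final served as control.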
FLuc modulator – qHTS profiling assay for firefly luciferase inhibitor/activator using purifed enzyme and Km concentrations of substrates (counterscreen for miR-21 project); Luciferin 4-monooxygenase (Photinus pyralis), P08659; purified FLuc, Km substrates, luminescence inhibition; 6.9% of 360,000 active; Potency, µM (highest dose often 57.5 µM), inactives show at the top dose activity change, negative = inhibition, hits mostly inhibitors;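 also: plate controls were vehicle for no effect and reference inhibitor for full effect; nearly all actives have a fitted effect of over 55% in size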
Target sequence (P08659 whole entry, looked up): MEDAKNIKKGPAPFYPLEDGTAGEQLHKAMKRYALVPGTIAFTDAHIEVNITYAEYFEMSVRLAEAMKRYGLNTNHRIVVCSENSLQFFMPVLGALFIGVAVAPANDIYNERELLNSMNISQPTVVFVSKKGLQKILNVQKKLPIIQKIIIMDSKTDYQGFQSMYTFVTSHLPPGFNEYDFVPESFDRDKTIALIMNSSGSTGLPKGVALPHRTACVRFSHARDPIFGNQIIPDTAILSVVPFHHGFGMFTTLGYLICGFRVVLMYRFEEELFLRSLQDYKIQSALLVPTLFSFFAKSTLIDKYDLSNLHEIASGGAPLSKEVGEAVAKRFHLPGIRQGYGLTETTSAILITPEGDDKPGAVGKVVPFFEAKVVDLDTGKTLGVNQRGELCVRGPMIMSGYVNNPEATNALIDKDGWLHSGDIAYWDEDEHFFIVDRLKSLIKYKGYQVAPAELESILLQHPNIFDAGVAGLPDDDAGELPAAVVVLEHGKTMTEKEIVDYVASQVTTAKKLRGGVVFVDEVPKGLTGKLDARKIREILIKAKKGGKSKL
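Purified P. pyralis luciferase, 10 nM final, with Km-level 10 uM D-luciferin and 10 uM ATP in 50 mM Tris acetate pH 7.5, 10 mM Mg acetate, 0.01% Tween-20, 0.05% BSA; 6-point qHTS titration about 60 µM downward; luminescence read.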
Active calls of the source: *; ? = inconclusive; nt = no result shown; [ ] = remark or other dose. Calls follow the shape of the dose curve; as a rule, active = well fitted curve in the direction sought with a large enough effect; inconclusive = small, poorly fitted or top-dose-only effect, or another doubt; inactive = no such curve, though single readings can be large; an effect the other way counts as inactive or inconclusive. Potency is read from the fitted curve at half-maximal effect.

SMILES | NPC1 promoter act | ELG1 genotoxic | Luc counter | Rab9 promoter act | SMN2 splice up | FLuc modulator
Cc1nc2c(-c3ccccc3)c(C)nn2c(C)c1CCC(=O)N1CCN(c2ccc(F)cc2)CC1 | nt | nt | nt | nt | 10.5% | -16.8%
CCOc1cc2[nH]c(=O)n(CCCCC(=O)N3CCN(c4ccc(OC)cc4)CC3)c(=O)c2cc1OCC | nt | nt | nt | nt | nt | -1.3%
CC1CCC/C(=C\Nc2ccc(O)cc2)C1=O (configuration not stated) | 2.3% | 18.4µM* | -9.5% | ? | -10.5% | 21.3µM*
CCOC(=O)c1cc(-c2ccccc2)n(-c2cccc(C(=O)Nc3ccc(OC)cc3)c2)c1C | nt | nt | nt | nt | nt | -6.0%
O=C(Nc1ccc2c(c1)oc1ccc(S(=O)(=O)N3CCCC3)cc12)C1CC1 | -4.1% | -6.8% | 4.0% | -6.2% | 3.0% | 3.2%
COc1ccc(-n2nc(C(=O)NCC(=O)NC(C)C)c3ccccc3c2=O)cc1Cl | -1.8% | -5.8% | nt | 3.1% | nt | -3.5%
Cc1ccccc1NCc1nc2ccccc2n1CCOc1ccccc1 | nt | nt | nt | nt | 17.8µM* | 9.53µM*
Cc1nc(NC(=O)CSc2nnnn2C)sc1C | ? | ? | -2.6% | ? | 11.2µM* | ?
COc1cccc(C=Nc2ccc3c(c2)OCCO3)c1O | 7.4% | ? | 7.94µM* | -0.7% | 18.8% | 19µM*
Cc1cccc(CNC(=O)CN2C(=O)CCn3nc(-c4cn(C)c5ccccc45)cc32)c1 | nt | nt | nt | nt | nt | -13.9%
Cc1ccc(SCc2nc(-c3ccccc3)no2)cc1 | 2.1% | 5.6% | 7.3% | 20.6% | 21.1% | 0.4%[2.3 µM]
O=C(C1CCN(S(=O)(=O)Cc2ccccc2)CC1)N1CCN(c2ccccc2)CC1 | nt | nt | nt | nt | nt | 0.8%
CN(C)c1ccc(N=Nc2ccccc2Br)cc1 | 3.55µM* | ? | nt | 6.31µM* | nt | 0.19µM*
CCc1c(C)nc(Nc2nc(C)c3ccc(OC)cc3n2)[nH]c1=O | 16.4% | ? | -3.0% | ? | -22.8% | ?
COCCNC(=O)c1ccccc1NC(=O)c1cc(OC)cc(OC)c1 | -4.5% | -7.0% | -2.4% | 1.2% | -0.8% | -13.9%
Cc1ccc(Nc2nc3c(s2)CCC3)c(C)c1 | ? | 20.6µM* | -2.6% | ? | 12.6µM* | 7.57µM*
COc1cc(/C=N/NC(=O)c2cc(-c3ccco3)nc3ccccc23)cc(OC)c1O | -5.7% | -4.5% | nt | -2.1% | nt | 12µM*
C[C@H]1Cc2c(COc3ccccc3)nc3c(c2CO1)CN(S(=O)(=O)c1ccc2c(c1)OCCN2C)CC3 | nt | nt | -7.7%[7.66 µM] | nt | -1.0%[9.22 µM] | nt
COC(=O)c1ccccc1NC(=O)c1ccc(COc2ccc3c(c2)CCC3)cc1 | 15.2% | 3.9% | 1.2% | 9.3% | -2.3% | ?
Cc1nn(-c2ccccc2)c(C)c1/C=N/NC(=O)c1cc(C2CC2)[nH]n1 | 2.7% | ? | -3.3% | 3.1% | ? | 16.9µM*
Cc1cc(=O)[nH]c2ccc(S(=O)(=O)NC3CCCCC3)cc12 | -1.4% | 20.6µM* | nt | -4.0% | nt | 1.4%
O=C(O)CCCC(=O)Nc1ccc2c(c1)oc1ccccc12 | 0.8% | -2.2% | nt | 2.3% | nt | 15.1µM*
O=C1c2ccccc2C(=O)N1CC(O)COc1ccccc1Cl (configuration not stated) | 17.7% | 4.8% | nt | ? | nt | 10.7µM*
N#C/C(=N\Nc1cccc(F)c1)C(=N)N1CCCCCC1 | 0.501µM* | ? | 0.4% | 0.562µM* | 12.6µM* | 2.39µM*
O=C1N/C(=C/c2ccc(N3CCOCC3)o2)C(=O)N1c1cccc(Cl)c1 | 13.6% | 10.1% | 1.2% | ? | -1.5% | 21.3µM*
CC1CCCN(S(=O)(=O)c2cc(C(=O)NCc3ccccc3Cl)n(C)c2)C1 (configuration not stated) | nt | nt | nt | nt | nt | 1.2%
CCC1CCCCN1C(=O)c1ccc2nc(Cc3ccc(OC)cc3)oc2c1 (configuration not stated) | ? | ? | nt | 3.55µM* | nt | 19µM*
COc1ccccc1NC(=O)Cn1c(=O)n(Cc2ccc3c(c2)OCO3)c(=O)c2oc3ccccc3c21 | nt | nt | nt | nt | nt | -1.8%
O=C(N=c1nc2ccccn2s1)c1ccccc1 | 0.891µM* | 0.13µM* | 2.51µM* | ? | 1.78µM* | 0.19µM*
Cc1nc2nc(SCC(=O)N(C)Cc3ccccc3)nn2c(C)c1Cc1ccccc1Cl | nt | nt | nt | nt | 1.4% | -4.5%
